{"source": "paper PMC7010328", "key": {"[1]": {"target": "Nucleosome assembly protein 1-like 1 (UniProt P55209)", "sequence (P55209 whole entry)": "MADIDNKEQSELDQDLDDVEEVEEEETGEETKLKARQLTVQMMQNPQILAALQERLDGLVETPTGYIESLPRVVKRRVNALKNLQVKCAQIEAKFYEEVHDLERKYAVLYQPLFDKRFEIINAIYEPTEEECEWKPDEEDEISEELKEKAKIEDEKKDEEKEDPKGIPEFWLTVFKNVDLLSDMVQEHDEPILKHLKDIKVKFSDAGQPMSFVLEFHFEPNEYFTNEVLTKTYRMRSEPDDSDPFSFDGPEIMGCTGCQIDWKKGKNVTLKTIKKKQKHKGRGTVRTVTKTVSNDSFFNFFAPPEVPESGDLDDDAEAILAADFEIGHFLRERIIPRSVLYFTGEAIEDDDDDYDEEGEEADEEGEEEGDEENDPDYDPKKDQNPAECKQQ", "assay": "cross-link between two proteins; cross-linking mass spectrometry"}, "[2]": {"target": "Small ribosomal subunit protein uS11 (UniProt P62263)", "assay": "cross-link between two proteins; cross-linking mass spectrometry"}}, "data": [{"substance": "60 kDa heat shock protein, mitochondrial, P10809", "values": [{"measurement": "listed as a hit", "setting": "[1]", "value": "yes"}, {"measurement": "listed as a hit", "setting": "[2]", "value": "yes"}]}]}
